# According to PMC7862700, “An all-to-all approach to the identification of sequence-specific readers for epigenetic DNA modifications on cytosine”:
# Target: T1, FEV (Homo sapiens, UniProt Q99581 1-238)
# T1 sequence: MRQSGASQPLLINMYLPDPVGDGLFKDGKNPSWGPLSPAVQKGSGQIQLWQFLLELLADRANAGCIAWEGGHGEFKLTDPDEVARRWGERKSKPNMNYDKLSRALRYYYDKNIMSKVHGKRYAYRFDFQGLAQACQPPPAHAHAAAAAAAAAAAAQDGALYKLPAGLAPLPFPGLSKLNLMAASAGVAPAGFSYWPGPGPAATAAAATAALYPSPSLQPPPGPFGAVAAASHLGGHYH
# Assay: DAPPL (digital affinity profiling via proximity ligation, sequencing); 10 mM Tris-HCl pH 7.5, 50 mM NaCl, 1 mM DTT, 4% glycerol, room temperature, 30 min; GST-TFs on glutathione beads, 16-mer random dsDNA library, 0.1% formaldehyde crosslink after washing; high values mean tight binding
# Conditions: protein: recombinant; tags: N-terminal GST; dsDNA, one strand shown
# Method in brief: (§1)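 A tag-only sample was pooled with DNA-barcoded human transcription factors that had been expressed in yeast as GST fusions and captured on glutathione beads. The pools were incubated for 30 min at room temperature with 200 nmole of a random double-stranded 16-mer DNA library in Tris/NaCl/DTT/glycerol buffer, then washed, crosslinked with 0.1% formaldehyde, proximity-ligated (BsaI/T4 ligase, 1 h, 37 °C), PCR-amplified and sequenced on an Illumina NextSeq500. Binding signal is each hexamer's read frequency for a factor divided by its frequency for the tag-only sample.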
row,Sequence,binding signal
1,CGTACA,"1.2 fold enrichment (6-mer frequency, TF over GST control)"
2,ACTGCG,"1.26 fold enrichment (6-mer frequency, TF over GST control)"
3,AGATGC,"1.05 fold enrichment (6-mer frequency, TF over GST control)"
4,GTTCAA,"1.08 fold enrichment (6-mer frequency, TF over GST control)"
5,TGACAT,"1.23 fold enrichment (6-mer frequency, TF over GST control)"
6,CCGGAA,"8.09 fold enrichment (6-mer frequency, TF over GST control)"
7,GTCTCT,"1.15 fold enrichment (6-mer frequency, TF over GST control)"
8,CGACAT,"1.31 fold enrichment (6-mer frequency, TF over GST control)"
9,AACGAC,"1.16 fold enrichment (6-mer frequency, TF over GST control)"
10,GACCTG,"1.32 fold enrichment (6-mer frequency, TF over GST control)"
11,CGACCA,"1.3 fold enrichment (6-mer frequency, TF over GST control)"
12,GGAACT,"1.72 fold enrichment (6-mer frequency, TF over GST control)"
13,ACTCAC,"1.24 fold enrichment (6-mer frequency, TF over GST control)"
14,GTACAT,"1.35 fold enrichment (6-mer frequency, TF over GST control)"
15,ATGTGG,"1.2 fold enrichment (6-mer frequency, TF over GST control)"
16,GAACCC,"1.17 fold enrichment (6-mer frequency, TF over GST control)"
17,GGAAAA,"1.2 fold enrichment (6-mer frequency, TF over GST control)"
18,ATGTAC,"1.3 fold enrichment (6-mer frequency, TF over GST control)"
19,ATGGAC,"1.3 fold enrichment (6-mer frequency, TF over GST control)"
20,TTCCGT,"1.86 fold enrichment (6-mer frequency, TF over GST control)"

row,Sequence,binding signal
1,GTGCTC,"1.11 fold enrichment (6-mer frequency, TF over GST control)"
2,GTCTTC,"1.34 fold enrichment (6-mer frequency, TF over GST control)"
3,GCAACT,"1.27 fold enrichment (6-mer frequency, TF over GST control)"
4,GTTCCC,"1.27 fold enrichment (6-mer frequency, TF over GST control)"
5,TCTGTC,"1.13 fold enrichment (6-mer frequency, TF over GST control)"
6,TGGCAC,"1.31 fold enrichment (6-mer frequency, TF over GST control)"
7,AACACG,"1.19 fold enrichment (6-mer frequency, TF over GST control)"
8,GAAGTT,"1.62 fold enrichment (6-mer frequency, TF over GST control)"
9,ACCTCG,"1.05 fold enrichment (6-mer frequency, TF over GST control)"
10,CCGGCA,"1.53 fold enrichment (6-mer frequency, TF over GST control)"
11,ACCGTC,"1.17 fold enrichment (6-mer frequency, TF over GST control)"
12,TGCCTG,"1.16 fold enrichment (6-mer frequency, TF over GST control)"
13,ATGTGC,"1.16 fold enrichment (6-mer frequency, TF over GST control)"
14,CCTGCA,"1.26 fold enrichment (6-mer frequency, TF over GST control)"
15,CAGGAA,"1.51 fold enrichment (6-mer frequency, TF over GST control)"
16,TGCCCC,"1.36 fold enrichment (6-mer frequency, TF over GST control)"
17,TAGGAA,"1.06 fold enrichment (6-mer frequency, TF over GST control)"
18,TGTCTC,"1.22 fold enrichment (6-mer frequency, TF over GST control)"
19,GTTTGA,"1.13 fold enrichment (6-mer frequency, TF over GST control)"

# Target: ETV5 (Homo sapiens, UniProt P41161 1-510)
# Assay: as above
# Conditions: protein: recombinant; tags: N-terminal GST; dsDNA, one strand shown
# Method in brief: as §1
# Chain of ETV5 (P41161 whole entry): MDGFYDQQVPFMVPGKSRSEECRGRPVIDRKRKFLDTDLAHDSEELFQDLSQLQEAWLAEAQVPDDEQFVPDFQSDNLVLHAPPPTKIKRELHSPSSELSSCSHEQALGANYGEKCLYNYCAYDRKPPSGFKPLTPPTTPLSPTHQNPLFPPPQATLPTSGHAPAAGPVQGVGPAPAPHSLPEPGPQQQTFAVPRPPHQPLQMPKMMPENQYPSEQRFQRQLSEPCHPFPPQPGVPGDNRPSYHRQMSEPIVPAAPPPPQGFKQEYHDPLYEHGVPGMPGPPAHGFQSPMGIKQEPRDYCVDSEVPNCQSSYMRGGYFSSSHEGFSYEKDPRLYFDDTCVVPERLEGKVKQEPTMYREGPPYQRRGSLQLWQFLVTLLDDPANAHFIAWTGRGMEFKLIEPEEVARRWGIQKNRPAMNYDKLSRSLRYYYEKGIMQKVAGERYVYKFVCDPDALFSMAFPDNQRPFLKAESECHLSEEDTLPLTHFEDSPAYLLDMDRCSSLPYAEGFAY
row,Sequence,binding signal
1,CGTACA,"1.22 fold enrichment (6-mer frequency, TF over GST control)"
2,ACTGCG,"1.21 fold enrichment (6-mer frequency, TF over GST control)"
3,AGATGC,"1.09 fold enrichment (6-mer frequency, TF over GST control)"
4,GTTCAA,"1.14 fold enrichment (6-mer frequency, TF over GST control)"
5,TGACAT,"1.26 fold enrichment (6-mer frequency, TF over GST control)"
6,CCGGAA,"6.13 fold enrichment (6-mer frequency, TF over GST control)"
7,GTCTCT,"1.14 fold enrichment (6-mer frequency, TF over GST control)"
8,CGACAT,"1.26 fold enrichment (6-mer frequency, TF over GST control)"
9,AACGAC,"1.14 fold enrichment (6-mer frequency, TF over GST control)"
10,GACCTG,"1.28 fold enrichment (6-mer frequency, TF over GST control)"
11,CGACCA,"1.17 fold enrichment (6-mer frequency, TF over GST control)"
12,GGAACT,"1.96 fold enrichment (6-mer frequency, TF over GST control)"
13,ACTCAC,"1.18 fold enrichment (6-mer frequency, TF over GST control)"
14,GTACAT,"1.37 fold enrichment (6-mer frequency, TF over GST control)"
15,ATGTGG,"1.09 fold enrichment (6-mer frequency, TF over GST control)"
16,GAACCC,"1.2 fold enrichment (6-mer frequency, TF over GST control)"
17,GGAAAA,"1.32 fold enrichment (6-mer frequency, TF over GST control)"
18,ATGTAC,"1.23 fold enrichment (6-mer frequency, TF over GST control)"
19,ATGGAC,"1.3 fold enrichment (6-mer frequency, TF over GST control)"
20,TTCCGT,"1.99 fold enrichment (6-mer frequency, TF over GST control)"

row,Sequence,binding signal
1,GTGCTC,"1.15 fold enrichment (6-mer frequency, TF over GST control)"
2,GTCTTC,"1.31 fold enrichment (6-mer frequency, TF over GST control)"
3,GCAACT,"1.2 fold enrichment (6-mer frequency, TF over GST control)"
4,GTTCCC,"1.22 fold enrichment (6-mer frequency, TF over GST control)"
5,TCTGTC,"1.18 fold enrichment (6-mer frequency, TF over GST control)"
6,TGGCAC,"1.18 fold enrichment (6-mer frequency, TF over GST control)"
7,AACACG,"1.25 fold enrichment (6-mer frequency, TF over GST control)"
8,GAAGTT,"1.66 fold enrichment (6-mer frequency, TF over GST control)"
9,ACCTCG,"1.11 fold enrichment (6-mer frequency, TF over GST control)"
10,CCGGCA,"1.47 fold enrichment (6-mer frequency, TF over GST control)"
11,ACCGTC,"1.12 fold enrichment (6-mer frequency, TF over GST control)"
12,TGCCTG,"1.37 fold enrichment (6-mer frequency, TF over GST control)"
13,ATGTGC,"1.16 fold enrichment (6-mer frequency, TF over GST control)"
14,CCTGCA,"1.39 fold enrichment (6-mer frequency, TF over GST control)"
15,CAGGAA,"1.79 fold enrichment (6-mer frequency, TF over GST control)"
16,TGCCCC,"1.24 fold enrichment (6-mer frequency, TF over GST control)"
17,TAGGAA,"1.19 fold enrichment (6-mer frequency, TF over GST control)"
18,TGTCTC,"1.33 fold enrichment (6-mer frequency, TF over GST control)"
19,GTTTGA,"1.19 fold enrichment (6-mer frequency, TF over GST control)"

# Target: HSF1 (Homo sapiens, UniProt Q00613 1-529)
# Assay: as above
# Conditions: protein: recombinant; tags: N-terminal GST; chain copies: 3; dsDNA, one strand shown
# Method in brief: as §1
# Chain of HSF1 (Q00613 whole entry): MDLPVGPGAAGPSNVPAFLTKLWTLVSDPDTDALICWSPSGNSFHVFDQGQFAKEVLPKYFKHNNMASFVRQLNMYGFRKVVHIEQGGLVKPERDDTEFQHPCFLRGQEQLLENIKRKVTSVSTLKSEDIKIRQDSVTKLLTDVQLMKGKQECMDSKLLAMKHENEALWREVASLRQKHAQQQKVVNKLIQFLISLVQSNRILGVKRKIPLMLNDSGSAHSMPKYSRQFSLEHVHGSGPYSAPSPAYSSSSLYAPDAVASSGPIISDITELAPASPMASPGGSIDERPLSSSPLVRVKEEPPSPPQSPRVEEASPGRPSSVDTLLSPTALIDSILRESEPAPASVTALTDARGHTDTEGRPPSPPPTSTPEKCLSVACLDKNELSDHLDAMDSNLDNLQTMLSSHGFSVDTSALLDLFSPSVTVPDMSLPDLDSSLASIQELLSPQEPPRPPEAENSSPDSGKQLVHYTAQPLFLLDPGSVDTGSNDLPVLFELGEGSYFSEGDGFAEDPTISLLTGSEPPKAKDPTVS
row,Sequence,binding signal
1,CGTACA,"1.02 fold enrichment (6-mer frequency, TF over GST control)"
2,ACTGCG,"1.06 fold enrichment (6-mer frequency, TF over GST control)"
3,AGATGC,"1.1 fold enrichment (6-mer frequency, TF over GST control)"
4,GTTCAA,"1.03 fold enrichment (6-mer frequency, TF over GST control)"
5,TGACAT,"1.01 fold enrichment (6-mer frequency, TF over GST control)"
6,CCGGAA,"1.68 fold enrichment (6-mer frequency, TF over GST control)"
7,GTCTCT,"1.12 fold enrichment (6-mer frequency, TF over GST control)"
8,CGACAT,"1.07 fold enrichment (6-mer frequency, TF over GST control)"
9,AACGAC,"1.01 fold enrichment (6-mer frequency, TF over GST control)"
10,GACCTG,"1.01 fold enrichment (6-mer frequency, TF over GST control)"
11,CGACCA,"1.14 fold enrichment (6-mer frequency, TF over GST control)"
12,GGAACT,"1.31 fold enrichment (6-mer frequency, TF over GST control)"
13,ACTCAC,"1.07 fold enrichment (6-mer frequency, TF over GST control)"
14,GTACAT,"1.04 fold enrichment (6-mer frequency, TF over GST control)"
15,ATGTGG,"1.04 fold enrichment (6-mer frequency, TF over GST control)"
16,GAACCC,"1.03 fold enrichment (6-mer frequency, TF over GST control)"
17,GGAAAA,"1.62 fold enrichment (6-mer frequency, TF over GST control)"
18,ATGTAC,"1.16 fold enrichment (6-mer frequency, TF over GST control)"
19,ATGGAC,"1.01 fold enrichment (6-mer frequency, TF over GST control)"
20,TTCCGT,"1.02 fold enrichment (6-mer frequency, TF over GST control)"

row,Sequence,binding signal
1,GTGCTC,"1.05 fold enrichment (6-mer frequency, TF over GST control)"
2,GTCTTC,"1.17 fold enrichment (6-mer frequency, TF over GST control)"
3,GCAACT,"1.05 fold enrichment (6-mer frequency, TF over GST control)"
4,GTTCCC,"1.26 fold enrichment (6-mer frequency, TF over GST control)"
5,TCTGTC,"1.07 fold enrichment (6-mer frequency, TF over GST control)"
6,TGGCAC,"1.03 fold enrichment (6-mer frequency, TF over GST control)"
7,AACACG,"1.02 fold enrichment (6-mer frequency, TF over GST control)"
8,GAAGTT,"1.39 fold enrichment (6-mer frequency, TF over GST control)"
9,ACCTCG,"1.14 fold enrichment (6-mer frequency, TF over GST control)"
10,CCGGCA,"1.01 fold enrichment (6-mer frequency, TF over GST control)"
11,ACCGTC,"1.13 fold enrichment (6-mer frequency, TF over GST control)"
12,TGCCTG,"1.05 fold enrichment (6-mer frequency, TF over GST control)"
13,ATGTGC,"1.02 fold enrichment (6-mer frequency, TF over GST control)"
14,CCTGCA,"1.11 fold enrichment (6-mer frequency, TF over GST control)"
15,CAGGAA,"1.04 fold enrichment (6-mer frequency, TF over GST control)"
16,TGCCCC,"1.01 fold enrichment (6-mer frequency, TF over GST control)"
17,TAGGAA,"1.11 fold enrichment (6-mer frequency, TF over GST control)"
18,TGTCTC,"1.01 fold enrichment (6-mer frequency, TF over GST control)"
19,GTTTGA,"1.03 fold enrichment (6-mer frequency, TF over GST control)"
